Compounds with a hit are over-represented: about 10% of the library has one in this group of screens.
VP16 counter – VP16 counterscreen qHTS for inhibitors of ROR gamma transcriptional activity; Drosophila S2 Gal4-VP16 UAS-luciferase, luminescence, 20 h; 310,000 tested, 3.5% active; AID 2546, 2010; Potency, µM (series often up to 53.6 µM), for the others: top-dose activity, negative = inhibition, most hits filed as inhibitors;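 note: Gal4-VP16 expression switched on by copper sulfate through the metallothionein promoter; % is set by controls: 0 for no effect and ±100 for the full control effect; nearly all actives have a fitted effect of over 50% in size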
MCF10A rereplic – A quantitative high throughput screen for small molecules that induce DNA re-replication in MCF 10a normal breast cells | MCF 10A DNA re-replication, Hoechst nuclear intensity, 48 h | Potency, µM (titrated, usually from 46.1 µM), for inactives: at the top dose activity, positive = re-replication, hits mostly activators | 350,000 tested, 2.9% active; note: % of control where 0% means no effect; nearly all actives have a fitted effect of over 50% in size
KB-3-1 tox – qHTS assay for MDR1-selective chemotherapeutics: Primary screen using the parental adenocarcinoma cell KB-3-1; KB-3-1 viability, CellTiter-Glo ATP luminescence, 72 h; 400,000 tested, 1.4% active; Potency, µM (doses to about 46.1 µM), actives largely listed as cytotoxic; note: % is set by controls: 0 for no effect and ±100 for the full control effect; nearly all actives have a fitted effect of over 60% in size
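Here the drug-naive KB-3-1 line serves as comparator for MDR sub-line selectivity; cells received compound titrations, 72 h at 37 °C, then CellTiter-Glo readout.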
SW480 rereplic – A quantitative high throughput screen for small molecules that induce DNA re-replication in SW480 colon adenocarcinoma cells | SW480 DNA re-replication, Hoechst DNA content imaging, 48 h | Potency, µM (titrated, usually from 46.1 µM), inactives show at the highest dose re-replication activation, hits mostly activators | 340,000 tested, 1.8% active; note: % of control where 0% means no effect; nearly all actives have a fitted effect of over 55% in size
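Image-based DNA-content assay: after two days of treatment, nuclei were labelled with the DNA dye Hoechst and imaged, and hits were compounds raising the count of nuclei showing high fluorescence intensity.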
KB-V1 cytotox – qHTS assay for MDR1-selective chemotherapeutics: Primary screen using the drug-selected MDR subline cells KB-V1. KB-V1 MDR cells viability, CellTiter-Glo, 72 h. Potency, µM (top dose mostly 46.1 µM), most hits filed as cytotoxic. 400,000 tested, 3.4% active; note: % is set by controls: 0 for no effect and ±100 for the full control effect; nearly all actives have a fitted effect of over 60% in size
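Cytotoxicity toward P-gp-expressing KB-V1 cells was determined as loss of CellTiter-Glo luminescence after 72 h at 37 degrees C. Compounds were tested in quantitative HTS format across a concentration range, with curves fitted to normalized data.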
RORgamma inh – qHTS for inhibitors of ROR gamma transcriptional activity. Potency, µM (highest dose often 53.6 µM), without a hit: at the highest dose activity change, negative = inhibition, most hits filed as inhibitors. Nuclear receptor ROR-gamma (Mus musculus), P51450. Drosophila S2 Gal4-RORgamma UAS-luciferase reporter, 20 h. 310,000 tested, 5.4% active; note: % is set by controls: 0 for no effect and ±100 for the full control effect; nearly all actives have a fitted effect of over 60% in size
Target sequence (P51450 whole entry, looked up, the tested form may be a part): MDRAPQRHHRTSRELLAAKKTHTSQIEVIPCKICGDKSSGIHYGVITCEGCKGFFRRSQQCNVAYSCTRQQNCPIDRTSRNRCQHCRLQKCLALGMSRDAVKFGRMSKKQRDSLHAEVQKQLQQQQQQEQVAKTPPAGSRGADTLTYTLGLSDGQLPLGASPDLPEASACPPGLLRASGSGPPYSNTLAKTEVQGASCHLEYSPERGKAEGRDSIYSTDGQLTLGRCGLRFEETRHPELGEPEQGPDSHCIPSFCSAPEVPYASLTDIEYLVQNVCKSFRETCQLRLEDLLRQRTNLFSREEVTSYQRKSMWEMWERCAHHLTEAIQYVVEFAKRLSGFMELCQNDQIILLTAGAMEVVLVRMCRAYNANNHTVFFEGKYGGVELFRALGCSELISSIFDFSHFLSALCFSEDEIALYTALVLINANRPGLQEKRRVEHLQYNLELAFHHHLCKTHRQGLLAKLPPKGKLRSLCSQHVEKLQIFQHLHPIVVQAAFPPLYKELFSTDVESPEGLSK
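Stable Schneider cell line, Gal4 DNA-binding domain fused to ROR gamma, UAS-luciferase. Cmpd 1 hr RT → CuSO4 700 uM final → 20 hr RT → luciferase reagent 10 min → luminescence.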
An asterisk follows results filed as active; i = inactive; ? = inconclusive; / = no result given; [ ] = dose if it differs, or a comment. Calls come from the whole dose curve; as a rule, active = well fitted curve in the direction sought with a large enough effect; inconclusive = small, poorly fitted or top-dose-only effect, or another doubt; inactive = no such curve, though single readings can be large; an effect the other way counts as inactive or inconclusive. Potency is the fitted concentration of half-maximal effect.

SMILES	VP16 counter	MCF10A rereplic	KB-3-1 tox	SW480 rereplic	KB-V1 cytotox	RORgamma inh
Cc1c(-c2nc(N)nc(Nc3ccccc3F)n2)oc2ccccc12	-3%	18%	i	?	16µM*	-1%
COc1ccc(OC)c2c1C(=O)C(Cl)=C(Cl)C2=O	5µM*	2.6µM*	5.8µM*	?	5.2µM*	5µM*
Cc1ccc2oc(-c3cc(NC(=O)c4ccc5c(c4)OCCO5)cc(C)c3O)nc2c1	/	/	i	/	i	/
COc1cc(/C=N/NC(=O)c2ccncc2)cc(OC)c1OC	1%	?	i	0%	i	-4%
COc1ccc(OC)c(NC(=O)Nc2cccc(OCc3cc(=O)n4cc(C)ccc4n3)c2)c1	/	/	i	/	i	/
COc1ccc(NC(=O)CC2C(=O)N(c3ccc(F)cc3)C(=O)N2Cc2ccc3c(c2)OCO3)cc1 (stereo not drawn)	/	/	i	/	i	/
CCCN1C(=O)C(=O)c2cc(C)ccc21	/	89%	6.5µM*	6.5µM*	8.2µM*	/
C(=C\c1ccnc2ccccc12)/c1ccc2c(c1)OCO2	/	/	i	/	i	/
O=C(Nc1ccc2ccccc2n1)c1ccccc1Br	-11%	5%	i	-21%	i	-22%
CCn1cc2nc(SCc3cccc(C(F)(F)F)c3)n(Cc3ccc(OC)cc3)c(=O)c2n1	/	/	i	/	18µM*	/
N#Cc1c(NC(=O)COC(=O)C2CC3C=CC2C3)oc(-c2ccccc2)c1-c1ccccc1 (stereo not drawn)	/	18µM*	i	-40%	i	2%[0.365 µM]
COc1cccc(C(=O)NCCS(=O)(=O)N2CCCCCC2)c1	/	1%	i	2%	12µM*	/
O=S(=O)(/C=C/C=C/S(=O)(=O)c1ccccc1)c1ccccc1	/	?	6.5µM*	?	i	/
C/C(=N\NC(=S)NCc1ccccc1)c1cccs1	2µM*	?	i	?	?	0.45µM*
CCn1nc(-c2ccc(C)cc2)nc2c(=O)n(C)c(=O)nc1-2	/	/	i	/	i	/
COc1ccccc1Nc1nc(N)nc(CN2CCCCCC2)n1	23%	1%	i	-29%	i	-8%
O=C(CNc1cccc(C(F)(F)F)c1)N/N=C/c1cccc(Br)c1	?	21µM*	i	0%	i	?
O=C1N/C(=N\c2ccccn2)SC1Cc1ccccc1Cl (stereo not drawn)	1µM*	?	i	15%	i	0.71µM*
N#CCCC1CCCC=C1N(Cc1ccccc1)C(=O)C(Cl)Cl (stereo not drawn)	-4%	10µM*	i	4%	?	6%
C/C(=N/NC(=O)c1cccs1)c1ccc(NC(=O)COc2ccc(Cl)cc2Cl)cc1	0%	6.5µM*	i	9.2µM*	i	-16%
CC(=O)NNC(=O)c1[nH]c2ccc(Br)cc2c1-c1ccccc1	1%	2%	i	?	i	1%
CC(C)Cc1nc2oc3c(Cl)ncnc3c2c2c1CCC2	-13%	?	i	4.1µM*	i	-12%
COc1ccc(/C=N/NC(=O)c2ccn[nH]2)cc1CSc1ccccn1	16%	2%	i	-29%	i	4%
O=C(NCc1cccc(F)c1)c1ccccc1NC(=O)c1nsc2ccccc12	/	/	i	/	i	/
